# Test results: the supplement of paper PMC8728848
# The sample as a whole holds a higher share of the strongest signals than the screen did.
# B1: Blon2355mut (Bifidobacterium longum) (protein)
# chain: MVQEPTLEWHVIPEPTNVEPLVGTCSLPLSGTVVEQRGADDAEAVFARQLVDDIKRVCGGRWQVASGEVQREVTLRTSPSLDDWSYVLEVSPDGVVITGSGFEGVRDGVQTLRQIIRQIGLTIPCMVIRDRPAFSTRGYYLDVTRGRVPSMAWLKSWVDRLCFYKYNQFQLYIEHTFQFNGLSEVWRGADPLTSSDILELDSYCAARGIELVPSVSTFGHHYTALRTRQLRDLGEFPEDADRPFSLIERMTHHTLNITDERSYEFSTSLIDELMPLFRSRKFNICANETFDLGKGRSKQESAKRGVGAMYADFVERLCRHVDDRGHDVMVWADVALEHPEIIDTLPKNITWLNWQYEPNVDDGTTAALADAGATQMVCPAVWCWNALIPRIDDAWNNITRMARHGRAHDVSGMLVTDWGDFGHVNDPRMSVPGMIFGAQQSWNPDAELSEVDMLSRISTIEYGDHTGSVVGALRGASAKGGFSWSDLVTYLELDDGRGGCNTEIVRVMGCLEAYRNDLPQSGQARLADARVSMLRTLRDSILAGRELNGKLDDAAKDITQLLRVAGDPSSAAVWSLAIDGQRLLNRVGLALLAAHGVVRQDEAGIDAAKLADELECWTEQYSRLWHEVSRQSELARIQHVVWRAADVLRSI
# Key:
# Assay in all cases: glycan array binding signal (z-score within array); higher = stronger binding
# Settings in all cases: glycan notation: IUPAC condensed, linker removed
# [1] = target: GlcNAc(b1-2)Man(a1-3)[GlcNAc(b1-2)Man(a1-6)]Man(b1-4)GlcNAc(b1-4)GlcNAc
# Summary of the method: (§1)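 From the Consortium for Functional Glycomics database, 3228 arrays were curated, keeping only those whose protein sequence was available. Binding is given as a within-array Z-score averaged across arrays sharing a protein sequence and across linkers. Negative Z-scores can be read as non-binding.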
# [2] = target: GlcNAc(b1-3)Gal(b1-4)GlcNAc(b1-3)Gal(b1-4)GlcNAc(b1-3)Gal(b1-4)GlcNAc(b1-3)Gal(b1-4)GlcNAc(b1-2)Man(a1-3)[GlcNAc(b1-3)Gal(b1-4)GlcNAc(b1-3)Gal(b1-4)GlcNAc(b1-3)Gal(b1-4)GlcNAc(b1-3)Gal(b1-4)GlcNAc(b1-2)Man(a1-6)]Man(b1-4)GlcNAc(b1-4)[Fuc(a1-6)]GlcNAc
# Summary of the method: as §1
# [3] = target: GlcNAc(b1-3)Gal(b1-4)GlcNAc(b1-3)[GlcNAc(b1-3)Gal(b1-4)GlcNAc(b1-3)]GalNAc
# Summary of the method: as §1
# [4] = target: GlcNAc(b1-3)[GlcNAc(b1-6)]GalNAc
# Summary of the method: as §1
# [5] = target: Neu5Ac(a2-3)Gal(b1-3)[Fuc(a1-4)]GlcNAc(b1-3)Gal(b1-3)[Fuc(a1-4)]GlcNAc
# Summary of the method: as §1
# [6] = target: Neu5Ac(a2-3)Gal(b1-3)[Neu5Ac(a2-6)]GlcNAc(b1-3)[Fuc(a1-3)[Gal(b1-4)]GlcNAc(b1-6)]Gal(b1-4)Glc
# Summary of the method: as §1
# Neu5Ac(a2-3)Gal(b1-4)Glc = target: Neu5Ac(a2-3)Gal(b1-4)Glc
# Summary of the method: as §1
# [7] = target: Neu5Ac(a2-3)Gal(b1-4)[Fuc(a1-3)]GlcNAc(b1-2)Man
# Summary of the method: as §1
# [8] = target: Neu5Ac(a2-3)Gal(b1-4)[Fuc(a1-3)]GlcNAc(b1-6)[Neu5Ac(a2-3)Gal(b1-3)]GalNAc
# Summary of the method: as §1
# [9] = target: Neu5Ac(a2-6)Gal(b1-4)GlcNAc(b1-2)Man(a1-3)[Gal(b1-4)GlcNAc(b1-2)Man(a1-6)]Man(b1-4)GlcNAc(b1-4)GlcNAc
# Summary of the method: as §1
# [10] = target: Neu5Ac(a2-6)GalNAc(b1-4)GlcNAc6S
# Summary of the method: as §1
# [11] = target: Neu5Ac9Ac(a2-6)Gal(b1-4)GlcNAc
# Summary of the method: as §1
binder,measurement,setting,value
B1,glycan array binding signal (z-score),[1],-0.111
same,glycan array binding signal (z-score),[2],1.1
same,glycan array binding signal (z-score),[3],3.84
same,glycan array binding signal (z-score),[4],-0.847
same,glycan array binding signal (z-score),[5],-0.494
same,glycan array binding signal (z-score),[6],4.03
same,glycan array binding signal (z-score),Neu5Ac(a2-3)Gal(b1-4)Glc,3.29
same,glycan array binding signal (z-score),[7],1.4
same,glycan array binding signal (z-score),[8],1.6
same,glycan array binding signal (z-score),[9],-0.73
same,glycan array binding signal (z-score),[10],-0.126
same,glycan array binding signal (z-score),[11],3.4
